Several values for one entry are separate records, joined by “and”; a condition that tells them apart may be missing. Identical values can stand only once. In all, about 5,500 compounds went through this assay and about 2,000 (36%) were called active. About 18% were inconclusive and are not listed. Rule as the data show it: active = normalized growth mostly below about 0.91 (no sharp cut-off); inconclusive = no clear call, values can overlap the other calls; inactive = mostly above about 0.92. The list shows a part of the results.
Experiment: chemical genetic growth profiling, strain panel (AID 1159580);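 also: tested at 20 µM; growth read once vehicle control cultures reached saturation at 30 °C; 1 = growth at the plate median or of vehicle wells; lower values mean less growth of the strain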
Details: S. cerevisiae deletion strains, growth OD

Measured: normalized growth

CC(=O)CCCCn1c(=O)c2c(ncn2C)n(C)c1=O
inactive: locus YAL013W, strain DEP1, active compounds read low 1.02 | locus YAL021C, strain ccr4, active compounds read low 1.01 | locus YAL026C, strain drs2, active compounds read low 1.01 | locus YAL030W, strain snc1, active compounds read low 1.01 | locus YAL040C, strain CLN3, active compounds read low 1 | locus YBL061C, strain skt5, active compounds read low 1.01 | locus YBR009C, strain hhf1, active compounds read low 1.02 | locus YBR021W, strain FUR4, active compounds read low 0.991 | locus YBR023C, strain chs3, active compounds read low 1.01 | locus YBR171W, strain sec66, active compounds read low 1.04 | locus YBR229C, strain ROT2, active compounds read low 1.02 | locus YBR231C, strain swc5, active compounds read low 1.03 | locus YBR279W, strain paf1, active compounds read low 1 | locus YCL011C, strain gbp2, active compounds read low 1.01 | locus YCL016C, strain dcc1, active compounds read low 1.01 | locus YCL029C, strain bik1, active compounds read low 1.01 | locus YCL061C, strain MRC1 (second series), active compounds read low 1.01 | locus YCL061C, strain MRC1, active compounds read low 1.01 | locus YCL069W, strain vba3, active compounds read low 1 | locus YCR088W, strain abp1, active compounds read low 1.01 | locus YDL005C, strain med2, active compounds read low 1.01 | locus YDL035C, strain GPR1, active compounds read low 1.01 | locus YDL040C, strain nat1, active compounds read low 1.01 | locus YDL074C, strain BRE1, active compounds read low 1.04 | locus YDL101C, strain DUN1, active compounds read low 1.02 | locus YDL185W, strain tfp1, active compounds read low 0.999 | locus YDL192W, strain arf1, active compounds read low 1 | locus YDR001C, strain nth1, active compounds read low 1.01 | locus YDR069C, strain doa4, active compounds read low 1.03 | locus YDR101C, strain arx1, active compounds read low 1.01 | locus YDR137W, strain rgp1, active compounds read low 1.03 | locus YDR150W, strain NUM1, active compounds read low 1.02 and 0.998 | locus YDR159W, strain sac3, active compounds read low 1.03 | locus YDR162C, strain NBP2, active compounds read low 1.01 | locus YDR195W, strain ref2 1.02 | locus YDR297W, strain sur2, active compounds read low 1.01 | locus YDR318W, strain mcm21, active compounds read low 0.993 | locus YDR334W, strain swr1, active compounds read low 1.02 | locus YDR335W, strain msn5, active compounds read low 1.01 | locus YDR363W, strain ESC2, active compounds read low 1 | locus YDR388W, active compounds read low 0.999 | locus YDR392W, strain spt3, active compounds read low 1.02 | locus YDR502C, strain sam2, active compounds read low 1.01 | locus YEL003W, strain gim4, active compounds read low 1.01 | locus YEL037C, strain rad23, active compounds read low 1.01 | locus YEL061C, strain CIN8 (second series), active compounds read low 1.01 | locus YEL061C, strain CIN8, active compounds read low 1.01 | locus YER002W, strain NOP16, active compounds read low 1.03 | locus YER015W, strain faa2, active compounds read low 1.02 | locus YER016W, strain bim1, active compounds read low 1.01 | locus YER110C, active compounds read low 0.992 | locus YER111C, strain swi4, active compounds read low 1.03 | locus YER155C, strain BEM2 (second series), active compounds read low 1.02 | locus YER155C, strain BEM2, active compounds read low 1.01 | locus YER167W, strain BCK2, active compounds read low 1 | locus YFR010W, strain ubp6, active compounds read low 1.01 | locus YGL078C, strain dbp3, active compounds read low 1.01 | locus YGL086W, strain mad1, active compounds read low 1.01 | locus YGL167C, strain pmr1, active compounds read low 1.02 | locus YGL173C, strain kem1, active compounds read low 1.02 | locus YGL227W, strain vid30, active compounds read low 1.01 | locus YGL240W, strain doc1, active compounds read low 1.03 | locus YGL248W, strain PDE1, active compounds read low 1.03 | locus YGL253W, strain hxk2, active compounds read low 1.02 | locus YGR078C, strain PAC10, active compounds read low 1.02 | locus YGR135W, strain pre9, active compounds read low 0.967 | locus YGR229C, strain SMI1, active compounds read low 1.02 | locus YGR252W, strain gcn5, active compounds read low 0.983 | locus YHR013C, strain ard1, active compounds read low 1.04 | locus YHR027C, strain rpn1, active compounds read low 1.02 | locus YHR030C, strain SLT2, active compounds read low 1.02 and 0.994 | locus YHR079C, strain IRE1 (second series), active compounds read low 1.01 | locus YHR079C, strain IRE1, active compounds read low 0.99 | locus YHR094C, strain hxt1, active compounds read low 0.995 | locus YHR129C, strain ARP1, active compounds read low 1.02 | locus YHR142W, strain chs7, active compounds read low 1.01 | locus YHR200W, strain rpn10, active compounds read low 1 | locus YIL066C, strain RNR3, active compounds read low 1.03 | locus YIL073C, strain SPO22, active compounds read low 0.971 | locus YIL125W, strain kgd1, active compounds read low 0.999 | locus YIR030C, strain dcg1, active compounds read low 1.01 | locus YJL092W, strain hpr5, active compounds read low 1.01 | locus YJL095W, strain BCK1 (second series), active compounds read low 1 | locus YJL095W, strain BCK1, active compounds read low 1.03 and 0.986 | locus YJL115W, strain asf1, active compounds read low 1.01 | locus YJL129C, strain trk1, active compounds read low 1.03 | locus YJL134W, strain LCB3, active compounds read low 1 | locus YJL154C, strain vps35, active compounds read low 1.01 | locus YJL164C, strain tpk1, active compounds read low 1.02 | locus YJL166W, strain qcr8, active compounds read low 1.01 | locus YJL168C, strain set2, active compounds read low 0.99 | locus YJL187C, strain SWE1 (second series), active compounds read low 1.03 | locus YJL187C, strain SWE1, active compounds read low 1.01 | locus YJR043C, strain POL32, active compounds read low 1.04
